# Tau fluor counter – Counterscreen qHTS for Inhibitors of Tau Fibril Formation, Fluorescence Polarization. tau K18 P301L Alexa594 fluorescence, heparin fibrillization. Potency, µM (highest dose often 57.7 µM), inactives show top-dose activity change, negative = decrease. hit rate 0.93% among 280,000. AID 1463, 2008; active = well fitted curve in the direction sought with a large enough effect; inconclusive = small, poorly fitted or top-dose-only effect, or another doubt; inactive = no such curve, though single readings can be large; an effect the other way counts as inactive or inconclusive; note: nearly all actives have a fitted effect of over 55% in size
#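 Human tau K18 P301L (15 uM unlabeled, 0.24 uM Alexa 594-labeled) in 100 mM sodium acetate pH 7 with 20 uM heparin, 6 hr at 37 C. ThT 30 uM added, 1 hr ambient; Alexa 594 FP and total fluorescence read at 555/632 nm.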
# Tau fibril ThT – qHTS for Inhibitors of Tau Fibril Formation, Thioflavin T Binding. recombinant tau K18 P301L (four-repeat tau fragment), heparin-induced fibrillization, ThT fluorescence. Potency, µM (series often up to 57.4 µM), for inactives: at the highest dose activity, negative = inhibition, actives largely listed as inhibitors. hit rate 2.1% among 270,000. AID 1460, 2008; active = well fitted curve in the direction sought with a large enough effect; inconclusive = small, poorly fitted or top-dose-only effect, or another doubt; inactive = no such curve, though single readings can be large; an effect the other way counts as inactive or inconclusive; note: nearly all actives have a fitted effect of over 55% in size
# Target sequence (P10636 561-689 P618L limits assumed): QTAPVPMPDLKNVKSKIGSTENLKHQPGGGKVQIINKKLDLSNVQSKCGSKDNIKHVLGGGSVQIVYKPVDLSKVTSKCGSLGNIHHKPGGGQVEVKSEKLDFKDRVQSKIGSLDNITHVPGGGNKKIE
#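 Heparin-induced (20 uM) aggregation of recombinant human K18 P301L tau, 15 uM unlabeled with 0.24 uM labeled, pH 7 acetate buffer, 6 hr at 37 C with compound. Fibrils quantified by 30 uM ThT fluorescence after 1 hr ambient incubation.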
# HPGD block – qHTS Assay for Inhibitors of HPGD (15-Hydroxyprostaglandin Dehydrogenase) | hit rate 4.3% among 150,000 | 15-hydroxyprostaglandin dehydrogenase [NAD(+)] (Homo sapiens), P15428 | Potency, µM, without a hit: at the highest dose activity change, negative = inhibition, most hits filed as inhibitors | AID 894, 2007 | purified HPGD, NADH fluorescence kinetic, PGE2 substrate
#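 20 nM HPGD preincubated 15 min at room temperature with compound in 50 mM Tris-HCl pH 8, 0.01% Tween 20. Started with 1 mM NAD+ and 30 uM prostaglandin E2; NADH fluorescence (360/450 nm) read 5 times over 30-s intervals, last minus first.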
# ALDH1A1 block – qHTS Assay for Inhibitors of Aldehyde Dehydrogenase 1 (ALDH1A1); Aldehyde dehydrogenase 1A1 (Homo sapiens), P00352; Purified ALDH1A1, NADH fluorescence, propionaldehyde substrate; Potency, µM (doses to about 75.3 µM), for the others: top-dose activity, negative = inhibition, most hits filed as inhibitors; hit rate 7.3% among 220,000; AID 1030, 2008;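 note: plate controls were no enzyme wells and a reference inhibitor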
# Tau FP inhib – qHTS for Inhibitors of Tau Fibril Formation, Fluorescence Polarization. K18 P301L tau heparin fibrillization, Alexa594 FP, 6 h. Potency, µM (series often up to 57.7 µM), without a hit: top-dose activity, negative = inhibition, actives largely listed as inhibitors. hit rate 0.39% among 280,000; active = well fitted curve in the direction sought with a large enough effect; inconclusive = small, poorly fitted or top-dose-only effect, or another doubt; inactive = no such curve, though single readings can be large; an effect the other way counts as inactive or inconclusive; note: nearly all actives have a fitted effect of over 55% in size
#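 Recombinant K18 P301L […], labeled with Alexa 594 at 0.24 uM over 15 uM unlabeled; heparin inducer 20 uM final; 37 C, 6 hr; FP endpoint.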
# KDM4E inh – qHTS Assay for Inhibitors of Human Jumonji Domain Containing 2E (JMJD2E); JMJD2E catalytic domain, FDH-coupled NADH fluorescence (FDH is formaldehyde dehydrogenase); Potency, µM (titrated, usually from 57.1 µM), without a hit: top-dose activity change, negative = inhibition, usual class: inhibitors; hit rate 1.6% among 230,000;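 note: 0% = wells with enzyme and -100% = buffer wells without enzyme; nearly all actives have a fitted effect of over 50% in size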
# Target sequence (B2RXH2 1-337 limits assumed): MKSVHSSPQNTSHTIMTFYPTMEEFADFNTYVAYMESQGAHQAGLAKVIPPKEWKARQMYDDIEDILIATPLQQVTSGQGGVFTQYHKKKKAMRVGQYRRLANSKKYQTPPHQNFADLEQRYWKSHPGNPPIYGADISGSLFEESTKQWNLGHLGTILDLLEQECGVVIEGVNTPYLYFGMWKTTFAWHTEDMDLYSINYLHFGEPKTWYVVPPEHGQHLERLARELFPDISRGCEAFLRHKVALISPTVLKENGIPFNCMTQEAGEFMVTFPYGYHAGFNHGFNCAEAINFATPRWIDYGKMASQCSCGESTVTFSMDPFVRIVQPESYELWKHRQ
# Active calls of the source: *; ? = inconclusive; nt = not tested or not shown; [ ] = dose if it differs, or a comment. Only some compounds are listed: those with a hit (about 9.9% of all), similar ones and a draw of the others. Unless noted, calls come from the whole dose curve; as a rule, active = well fitted inhibition curve with a large enough effect (not every such curve was filed as active); inconclusive = small, poorly fitted or top-dose-only effect, or another doubt; inactive = no such curve, though single readings can be large or run the other way. Unless noted, % is set by controls: 0 for no effect and ±100 for the full control effect; potency is the fitted concentration of half-maximal effect.
SMILES,Tau fluor counter,Tau fibril ThT,HPGD block,ALDH1A1 block,Tau FP inhib,KDM4E inh
CCOC(=O)C(=O)C1=C(N2CCOCC2)/C(=C\c2ccc(F)cc2)CC1,1%,?,-12%,13µM*,3%,-15%
CCCNC(=O)c1ccc(C2SCC(=O)N2Cc2ccccc2)cc1 (centres undefined),2%,3%,3.2µM*,-3%,-6%,-21%
c1c2c(cc3sc(N4CCCCC4)nc13)OCO2,-28%,?,22µM*,22µM*,-17%,-4%
CCCCCn1c(=O)c2c(nc3n2CCN3c2ccc(Br)cc2)n(C)c1=O,-6%,0%,nt,nt,5%,nt
CN(C(=O)CSC1=NC2C(N=N1)c1cc(Br)ccc1N2C)C1CCCCC1 (centres undefined),7%,0%,nt,6%,6%,4%
COc1cccc(-c2ccc3c(N)c(C(=O)c4ccc(F)cc4)sc3n2)c1,3.2µM*[quencher],?,nt,nt,?,nt
Cn1cc(CCNC(=O)CC2C(=O)NCCN2CC(c2ccccc2)c2ccccc2)cn1 (centres undefined),2%,-5%,nt,nt,2%,-6%
O=C(Nc1ccc(N2CCOCC2)c(Cl)c1)c1ccc(Br)o1,?,?,25µM*,25µM*,?,1%
CCC(=O)NCCC(c1ccco1)c1ccccc1OC (centres undefined),2%,3%,?,-3%,5%,8%
COc1cc(C(=O)NC(=S)Nc2ccc(N3CCCC3)cc2)cc(OC)c1OC,?,?,nt,28µM*,0%,?
O=C(O)/C=C/C(=O)Nc1ccccc1SC(F)(F)F,4%,-10%,?,11µM*,12%,6%
Cc1ccc(C(=O)OCC(=O)Nc2cccc(S(=O)(=O)NC3=NCCCCC3)c2)c(C)c1,-25%,-4%,nt,-1%,-7%,-3%
CC(=O)Nc1nonc1-c1nnc(SCC(=O)Nc2ccc(C)cc2)n1-c1ccccc1,-28%,-8%,nt,nt,-9%,nt
Cc1cc(=O)oc2cc(OCC(=O)N3CCCc4ccccc43)ccc12,-11%,-28%,?,22µM*,-1%,?
COc1cc(Cl)c(S(=O)(=O)N2CCCC2)cc1Cl,2%,5%,nt,-2%,-6%,0%
O=C(C[n+]1ccc(C(=O)N/N=C/c2ccc(OCc3ccccc3)cc2)cc1)c1ccccc1,?,6.3µM*,-22%,?,0%,28µM*
O=C(c1nc(-c2ccccc2)n(-c2ccccc2)n1)N1CCCCCC1,0%,-8%,-15%,8.9µM*,1%,-4%
CCN(CC)S(=O)(=O)c1cc(C(=O)Nc2cc(Cl)ccc2N2CCN(C)CC2)ccc1Cl,-23%,?,-16%,2%,8%,-1%
O=C(NN1C(=O)C2C(C1=O)C1C=CC2C12CC2)c1ccncc1 (centres undefined),?,10µM*,nt,?,?,?
COc1ccc(N2C(=O)CC(Nc3ccc(N4CCOCC4)cc3)C2=O)c(OC)c1 (centres undefined),-21%,?,-1%,?,0%,-11%
Cc1ccc(C(=O)C(c2ccccc2)N2Cc3ccccc3C2=N)cc1 (centres undefined),-22%,?,?,?,-8%,6.3µM*
Cc1ccc(C(=O)COC(=O)CCC(=O)Nc2ccc(Oc3ccccc3)cc2)cc1,-7%,-13%,nt,nt,-3%,nt
COc1ccc(/C=C2/C(=O)OCc3cc(OC)c(OC)cc32)cc1,-7%,?,?,6%,-3%,5%
CCCNC(=S)N1CC2(C)CN(C(=O)C(=O)OCC)CC(C)(C1)C2=O,-8%,-7%,nt,10%,7%,-15%
CC1=C(C(N)=O)C(c2cccc(C)c2)n2nc(-c3ccc(Cl)cc3)nc2N1 (centres undefined),-27%,?,nt,nt,-10%,nt
SMILES,Tau fluor counter,Tau fibril ThT,HPGD block,ALDH1A1 block,Tau FP inhib,KDM4E inh
Cc1nc2cc(C)c(C)cc2s1,6%,9%,nt,8%,-1%,9%
O=C1c2ccccc2C(=O)N1CCC(c1ccc(F)cc1)c1ccco1 (centres undefined),0%,-15%,-9%,10µM*,7%,1%
C=CCNC(=O)c1ccc(Cl)cc1Cl,5%,6%,14µM*,15%,0%,4%
Fc1ccc(-c2cnn3c(-c4ccncc4)ccnc23)cc1,-2%,3.2µM*,nt,20%,3%,-4%
O=C(N/N=C/c1ccc(OCc2ccccc2)cc1)c1ccncc1,-19%,?,nt,?,-13%,-20%
CCC(=O)Nc1nc(=S)ss1,-20%,?,10µM*,2µM*,?,?
Cc1ccc(-c2ccc(/C=N/O)o2)cc1[N+](=O)[O-],-10%,?,nt,3.2µM*,-2%,-6%
COC(=O)c1sc(S(=O)(=O)NCc2cccs2)c(C(=O)OC)c1C,-20%,-6%,-17%,14µM*,-5%,-5%
O=C(O)c1cccc(NC(=S)NC(=O)c2ccc(-c3ccccc3)cc2)c1,-2%,4%,nt,25µM*,11%,-14%
COc1ccc(C2=C(SC)CC2=NC(C)(C)C)cc1,-10%,?,-6%,18µM*,2%,?
Cc1ccc(-c2nnc3ccccc3c2C(=O)Nc2cccc(Cl)c2)cc1,-3%,4%,nt,nt,-2%,nt
CC1=NN(Cc2ccccc2)C(=O)C1C(c1ccncc1)C(C#N)C#N (centres undefined),?,nt,nt,nt,1%,?
CCc1ccc(C(=O)NC(=S)Nc2ccc(N3CCOCC3)cc2)cc1,?,?,nt,11µM*,?,-1%
Cc1ccc(CCNC(=O)C2CCN(C(=O)c3sccc3-n3cccc3)CC2)cc1,-10%,-13%,-3%,1µM*,0%,7%
O=[N+]([O-])c1ccc(/C=C/C2=NN(c3ccccc3)C(c3ccco3)C2)cc1 (centres undefined),?,3.5µM*,-16%,2%,-9%,-2%
CSc1nc(-c2ccco2)nn1C(=O)Cc1ccccc1,3%,-7%,-13%,11%,0%,-2%
CC(C)C(O)(C#CCN1CCCCCC1)c1ccccc1 (centres undefined),-16%,-1%,nt,?,-3%,?
CCCc1cc(N2CCCC(C(=O)Nc3ccc(OC)cc3OC)C2)n2ncnc2n1 (centres undefined),-9%,0%,28µM*,?,-3%,-2%
